Measured values as given in PubChem BioAssay (NCI).
About 83,000 compounds went through this panel and 20% of them were active in at least one assay; those are over-represented in the sample as a whole.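 Single-dose data. Exposure time 48 hours. Values below 10 considered active.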 Values without a mark were called inactive. Calls of active or inactive are those of the source.

Each compound was assayed on SW-620 colon (assay: NCI-60 one-dose screen, 48 h (100 = growth as untreated, 0 = no growth, -100 = all killed)). Conditions: 10 µM.
Experimental: Growth inhibition of the SW-620 human tumor cell line is measured as a screen for anti-cancer activity. Cells are grown in 96 well plates and exposed to the test compound for 48 hours. Compounds are tested at a single concentration, which is 10^-5 M for most compounds. The reported endpoint is percent growth (GI% or GIPRCNT), where numbers from 0 - 100% represent growth inhibition, and numbers from -100% - 0 represent cell death. For example, a value of 40 represents 60% growth inhibition. A value of 0 means no net growth occurred over the course of the experiment. A value of -40 indicates 40% of cells at the beginning of the experiment died by the end of the experiment. A value of -100 means all cells are dead at the end of the experiment.
NCI-60 Human Tumor Cell Lines Screen was performed using the standard one-dose NCI protocol, which is described in more detail at https://dtp.cancer.gov/discovery_development/nci-60/default.htm.
Compounds with GIPRCNT values below 10 were considered active. Activity score was based on GIPRCNT using the following formula: […]
Score is 0 for GIPRCNT values of 100 or above, 50 for GIPRCNT values of 0, and 100 for GIPRCNT values of -100.

SMILES | growth
C=CCN1C(=O)/C(=C\c2ccc3c(c2)CCC3)SC1=S | 104%
COc1cc(-c2cc(-c3cc(OC)c(OC)c(OC)c3)nc3nc(N)[nH]c(=O)c23)ccc1Oc1ccnc2cc(Cl)ccc12 | 19.6%
CC(=O)O[C@H]1CC[C@@]2(C)[C@@H](CC[C@@H]3[C@@H]2CC[C@]2(C)C=C(C=O)C[C@@H]32)C1 | 30.1%
Cc1cc(OI)c(C(C)C)cc1-c1cc(C(C)C)c(OI)cc1C | 113%
O=C(N/N=C\c1cc(Cl)ccc1O)c1ccncc1 | 64.7%
CCc1cc2n(n1)-c1ncc(C(=O)OC)cc1Oc1ccccc1-2 | 106%
COc1ccccc1CNCCCN1C(=O)c2ccc3c4c(ccc(c24)C1=O)C(=O)N(CCCNCCNCCCN)C3=O | 8.12% (active)
CC(C)(C)c1ccc(OCCCCCCN2CCNCC2)cc1 | 45.9%
Nc1c(C(=O)NC2CCCCC2)sc2nc3c(cc12)C(=O)CCC3 | 98.8%
O=c1[nH]c(=O)n(C2C[C@@H](O)[C@@H](CO)O2)cc1F (stereo not given in full) | 55.9%
CCOC(=O)c1cc(-c2ccccc2)nc(N)n1 | 103%
Cc1ccc([P+](Cc2ccc([N+](=O)[O-])cc2)(c2ccc(C)cc2)c2ccc(C)cc2)cc1 | 45.2%
FC(F)(F)c1ccc(-c2cnc(Br)nc2NC2CCCCCC2)cc1 | 28.2%
Nc1ncc(-c2ccc(C(F)(F)F)cc2)c(NC2CCCCCC2)n1 | 37.4%
CNCCCNCCCN1C(=O)c2ccc3c4c(ccc(c24)C1=O)C(=O)N(CCCNCc1ccccc1OC)C3=O | -19% (active)
CCCCCCCCCCN=C(c1ccc(N(C)C)cc1)c1ccc(N(C)C)cc1 | 16.8%
CC(C)OP(=O)(O)c1ncc(-c2ccc(C(F)(F)F)cc2)c(NC2CCCCCC2)n1 | 54.7%
COc1ccc(-c2csc(-c3cc(Cl)cc(Cl)c3Cl)n2)cc1 | 46.4%
O=C(O)CN1C(=O)C=CC1=O | 107%
CC(C)/C=N/NC(N)=S | 76.4%

SMILES | growth
NC(=O)c1ccc(Br)o1 | 113%
COc1ccc(C2C=C(c3ccc(Cl)c(Cl)c3)N=C3SC(C)=CN32)cc1OC (stereo not given) | 85.7%
CCCCCCN=C(N)CCCCCCCCCCC(N)=NCCCCCC | 22.4%
Nc1c(C(=O)Nc2ccccc2F)sc2nc3c(cc12)C(=O)CCC3 | 30%
COc1cccc(-c2nnc(COc3ccc(-c4nc5ccc(C)cc5[nH]4)cc3OC)o2)c1 | 64.5%
N=C(N)c1ccc(-c2ccc(-c3ccccc3)s2)s1 | -71.1% (active)
CCCOCC(O)CNCCN (stereo not given) | 98.9%
COc1ccc(-c2cc(/C=C3\C(=O)Nc4cc(Cl)ccc43)[nH]n2)cc1 | 19.9%
NC(N)=NS(=O)(=O)c1ccc(Nc2ccc3nnc(-c4ccncc4)n3n2)cc1 | 97.6%
COC(=O)CCCCCCCCC(C)c1ccc(C(C)=O)cc1 (stereo not given) | 103%
Oc1ccc(Cn2cc3c(c2-c2ccccc2)CCc2cnoc2-3)cc1 | 98%
Cc1ccc2nc3[nH]c(=O)[nH]c(=O)c3c(N)c2c1 | 97.8%
C=CCc1cc(Nc2c3ccc(Cl)cc3nc3ccc(OC)cc23)cc(CN(CC)CC)c1O | 15.9%
COc1cc(CSc2nc3ccc(Cl)cc3c(=O)n2-c2ccccc2)cc(OC)c1OC | 79.7%
C/C(=N/NC(=O)c1sc(=S)n(C)c1N)c1cc2cc(Cl)ccc2o1 | 44.3%
C=CCNCCCN1C(=O)c2ccc3c4c(ccc(c24)C1=O)C(=O)N(CCCNCC=C)C3=O | -54.1% (active)
Cn1c([N+](=O)[O-])cnc1C=C1C(=O)c2ccccc2C1=O | 29%
O=C1c2cc(Cl)ccc2-c2c(O)cc(Cl)cc21 | 82.7%
CCCCCCCCCCCCCCCCCBr | 107%
CCc1nn2c(-c3cc(OC)c(OC)c(OC)c3)c(-c3cc(OC)c(OC)c(OC)c3)nc2s1 | 86.3%
